# Reference: PubChem BioAssay AID1014 (NMMLSC, 2008)
# Active and inactive are the calls of the source. Rule as the data show it: active = inhibition of mean fluorescence above about 33%; inactive = the rest.
# Experiment: quorum sensing inhibitors in bacterial reporter, SAR follow-up, flow cytometry, SAR analogs (AID 1014);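 also: Staphylococcus aureus RN6390 with RNAIII-GFP reporter stimulated by AIP; bacteria incubated with compound for 3 hours at 37 °C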
# Settings: at 20 µM, stronger effect = higher value; inhibition of percent positive cells: flow cytometry fluorescence, measured here: percent reporter-positive cells
SMILES,inhibition of mean fluorescence,inhibition of percent positive cells [%]
Cc1nnc2c3ccccc3nc(Nc3ccccc3C(=O)O)n12,18.4% (inactive),-0.2
CCOc1ccc(Nc2nc3c(S(=O)(=O)c4ccc(Br)cc4)nnn3c3ccccc23)cc1,-22.8% (inactive),-0.3
CCOC(=O)c1c(-c2ccccc2)oc2ccc(O)cc12,13.3% (inactive),-0.9
Cc1nnc(N2CCC(C(=O)Nc3ccc4c(c3)OCCO4)CC2)c2nn(-c3ccccc3)c(C)c12,-7.3% (inactive),0
CCc1ccc(Nc2nc3c(S(=O)(=O)c4ccc(Br)cc4)nnn3c3ccccc23)cc1,-16.7% (inactive),0
COc1ccc(CC(=O)Nc2oc(-c3ccccc3)c(-c3ccccc3)c2C#N)cc1,42.6% (active),1.3
O=C(NCC(c1cccnc1)N1CCN(c2ccc(F)cc2)CC1)c1ccc(F)cc1 (configuration not stated),-11.6% (inactive),-0.2
CC(C)c1ccc(S(=O)(=O)c2nnn3c2nc(N)c2ccccc23)cc1,11.1% (inactive),0.3
COc1ccc(Nc2nc3c(S(=O)(=O)c4ccccc4)nnn3c3ccsc23)cc1,-41.7% (inactive),0.3
COc1ccc(N2CCN(C(CNC(=O)c3ccc(F)cc3)c3cccnc3)CC2)cc1 (configuration not stated),-63.3% (inactive),-1.5
COc1ccc(C(=O)NCC(c2cccnc2)N2CCN(c3ccccc3F)CC2)cc1OC (configuration not stated),-7.3% (inactive),-1.8
COc1ccc(Nc2nc3c(S(=O)(=O)c4ccc(C)cc4)nnn3c3ccsc23)cc1,-6.2% (inactive),-0.3
Cc1c(Nc2c(C(=O)O)cc([N+](=O)[O-])cc2[N+](=O)[O-])c(=O)n(-c2ccccc2)n1C,-3.7% (inactive),-0.4
CCOC(=O)c1oc2cccc(O)c2c1C,0.4% (inactive),-0.8
O=C(NCC(c1cccnc1)N1CCN(c2ccccc2F)CC1)c1cccs1 (configuration not stated),19.5% (inactive),-0.4
CN=C1NC(=O)CC(C(=O)Nc2ccc3ccccc3c2)S1 (configuration not stated),-1.7% (inactive),-0.3
CCc1ccc(Nc2nc3c(S(=O)(=O)c4ccccc4)nnn3c3ccccc23)cc1,20.8% (inactive),-1.2
CCOC(=O)c1c(-c2cc(Cl)c(OC)c(Cl)c2)oc2ccc(O)cc12,-4.9% (inactive),-0.4
O=C(NCC(c1cccnc1)N1CCN(c2ccc(F)cc2)CC1)C1CCCCC1 (configuration not stated),-37% (inactive),0.5
COc1ccc(Nc2nc3c(S(=O)(=O)c4ccc(C(C)C)cc4)nnn3c3ccccc23)cc1,-10.2% (inactive),0.3
COc1ccc(S(=O)(=O)c2nnn3c2nc(Nc2ccc(C)cc2)c2ccccc23)cc1,8.2% (inactive),-0.3
N#Cc1c(NC(=O)COc2ccccc2)sc2c1CCCC2,-5% (inactive),2.5
CC(=O)Nc1ccc(Nc2nc3c(S(=O)(=O)c4ccc(C(C)C)cc4)nnn3c3ccccc23)cc1,13.8% (inactive),0.4
CCOC(=O)c1c(-c2cc(Br)c(OC)c(Br)c2)oc2ccc(O)cc12,-2.7% (inactive),-0.6
CCOC(=O)c1c(COc2ccccc2)oc2ccc(O)cc12,-1.1% (inactive),-0.9
O=C(NCC(c1cccnc1)N1CCN(c2ccc(F)cc2)CC1)c1cccs1 (configuration not stated),20.1% (inactive),-0.3

SMILES,inhibition of mean fluorescence,inhibition of percent positive cells [%]
COc1c(F)c(F)c(C(=O)O)c(Nc2ccccc2)c1F,-23.9% (inactive),-2.3
CC1CN(CCC(=O)Nc2ccc3c(c2)OCO3)CC(C)O1 (configuration not stated),14% (inactive),-1.3
COc1ccc(Nc2nc3c(S(=O)(=O)c4ccc(C)cc4)nnn3c3ccccc23)cc1,4.9% (inactive),-0.8
NC1=NC(=O)CC(C(=O)Nc2cccc3ccccc23)S1 (configuration not stated),20.2% (inactive),1.5
CC1CCN(C(C(=O)Nc2ccc(C(C)C)cc2)c2ccc3c(c2)OCO3)CC1 (configuration not stated),35% (active),-0.9
CCc1ccc(Nc2nc3c(S(=O)(=O)c4ccc(C(C)C)cc4)nnn3c3ccccc23)cc1,6.9% (inactive),-1.1
O=C(O)c1cc([N+](=O)[O-])cc([N+](=O)[O-])c1Nc1ccc(Cl)cc1,-16.3% (inactive),0.2
CC(C)c1ccc(NC(=O)C(c2ccc3c(c2)OCO3)N2CCOCC2)cc1 (configuration not stated),2.7% (inactive),-0.1
CC(C)c1ccc(NC(=O)C(c2ccc3c(c2)OCO3)N2CCCCC2)cc1 (configuration not stated),36.4% (active),-0.7
O=C(NCC(c1cccnc1)N1CCN(c2ccccc2)CC1)c1ccc(F)cc1 (configuration not stated),-24.9% (inactive),-0.8
COc1c(F)c(F)c(C(=O)O)c(Nc2ccc(C)cc2C)c1F,67.8% (active),13.3
O=C(Nc1ccc2c(c1)OCO2)C(c1ccccc1)N1CCCCC1 (configuration not stated),40.3% (active),-0.7
CCc1ccc(S(=O)(=O)c2nnn3c2nc(Nc2ccc(Oc4ccccc4)cc2)c2cc(Cl)ccc23)cc1,-16.6% (inactive),-0.1
O=C(NC1CCCCC1)C(c1cc2c(cc1[N+](=O)[O-])OCO2)N1CCN(c2ccccc2)CC1 (configuration not stated),-34.9% (inactive),0.3
CCc1ccc(S(=O)(=O)c2nnn3c2nc(Nc2ccc(OC)cc2)c2sccc23)cc1,5.8% (inactive),-0.5
COc1ccc(Nc2nc3c(S(=O)(=O)c4ccc(Br)cc4)nnn3c3ccccc23)cc1,2.8% (inactive),-0.8
O=C(O)c1cccnc1Nc1cccc(SC(F)(F)F)c1,64.5% (active),8.8
CC1CCN(c2c(NCC3CCC(C(=O)NCc4ccc5c(c4)OCO5)CC3)c(=O)c2=O)CC1 (configuration not stated),-24.3% (inactive),-0.6
COc1ccc(N2CCN(C(CNC(=O)c3cccc(Cl)c3)c3cccnc3)CC2)cc1 (configuration not stated),-42% (inactive),-1.7
O=C(NCC(c1cccnc1)N1CCN(c2ccccc2)CC1)c1ccccc1F (configuration not stated),-31.8% (inactive),-1.7
O=C1CS/C(=N\C(=O)N2c3ccccc3Sc3ccccc32)N1,91.4% (active),52.4
COc1ccc(OC)c(C(=O)c2coc3ccc(O)cc23)c1,-21.9% (inactive),0
O=C(Nc1ccc2c(c1)OCO2)C(c1ccccc1)N1CCN(C(=O)c2ccco2)CC1 (configuration not stated),-23.7% (inactive),1
CCOC(=O)C1=C(c2ccccc2)NC(SCC(=O)Nc2sc3c(c2C(=O)OCC)CCCC3)=C(C#N)C1c1ccco1 (configuration not stated),-27.4% (inactive),0.1
CC(C)c1ccc(NC(=O)C(c2ccc3c(c2)OCO3)N2CCc3ccccc32)cc1 (configuration not stated),26.3% (inactive),-1.6
CC1CCN(C(=O)Cn2cc(SCC(=O)Nc3ccc4c(c3)OCO4)c3ccccc32)CC1,-4.6% (inactive),-0.2

SMILES,inhibition of mean fluorescence,inhibition of percent positive cells [%]
O=C(NCC(c1cccnc1)N1CCN(c2ccccc2F)CC1)c1ccc(F)cc1 (configuration not stated),11.5% (inactive),-1.8
O=C(CCN1CCN(c2ccccc2)CC1)Nc1ccc2c(c1)OCO2,5.8% (inactive),1.3
O=C(NCCN1CCN(c2ccccc2)CC1)c1ccccc1F,-12.3% (inactive),-1.5
O=C(NCC(c1cccnc1)N1CCc2ccccc2C1)c1ccc(F)c(F)c1 (configuration not stated),-6.4% (inactive),-0.1
O=C(NCCN1CCN(c2ccccc2F)CC1)c1ccc2c(Cl)c3c(nc2c1)CCCC3,4.8% (inactive),-0.2
Cc1ccc(S(=O)(=O)c2nnn3c2nc(Nc2ccc(Oc4ccccc4)cc2)c2ccccc23)cc1,-5% (inactive),0
O=C(NCC(c1cccnc1)N1CCN(c2ccccc2F)CC1)C1CCCCC1 (configuration not stated),-12.9% (inactive),-0.1
CC1CCCN(C(C(=O)NC2CCCC2)c2cc3c(cc2[N+](=O)[O-])OCO3)C1 (configuration not stated),14.5% (inactive),-1.7
CC(C)c1ccc(NC(=O)C(c2ccc3c(c2)OCO3)N2CCN(C(=O)c3ccco3)CC2)cc1 (configuration not stated),-33.9% (inactive),-1.4
O=C(Nc1ccc2c(c1)OCCO2)C(c1ccccc1)N1CCOCC1 (configuration not stated),9.5% (inactive),2.3
O=C(CN1CC(c2ccccc2)CC1=O)Nc1ccc2c(c1)OCO2 (configuration not stated),5.5% (inactive),-0.1
COc1c(F)c(F)c(C(=O)O)c(Nc2cc(C)cc(C)c2)c1F,-29.1% (inactive),-2
CC1CCCN(C(C(=O)Nc2ccc(C(C)C)cc2)c2ccc3c(c2)OCO3)C1 (configuration not stated),23.8% (inactive),0.5
N#Cc1c(NC(=O)CN2C(=O)c3ccccc3C2=O)oc(-c2ccccc2)c1-c1ccccc1,41.7% (active),0.2
CC(=O)c1cc2c(cc1NC(=O)CN1CCN(C(c3ccccc3)c3ccccc3)CC1)OCO2,38.7% (active),0.4
COc1ccc(S(=O)(=O)c2n[nH]n3c2nc(=O)c2ccccc23)cc1,34.1% (active),-1.8
O=C(NCC(c1cccnc1)N1CCN(c2ccccc2F)CC1)c1ccco1 (configuration not stated),-27.7% (inactive),-1.9
Cc1cccc(Nc2c(F)c(F)c(F)c(F)c2C(=O)O)c1,-16.8% (inactive),-0.2
CC(C)c1ccc(S(=O)(=O)c2n[nH]n3c2nc(=O)c2ccccc23)cc1,80.5% (active),22.1
O=C(Nc1ccc2c(c1)OCO2)C1CCCN(C(=O)c2cnn(-c3ccccc3)c2-n2cccc2)C1 (configuration not stated),-23.9% (inactive),0.1
COc1ccc(S(=O)(=O)c2nnn3c2nc(Nc2cccc(C)c2)c2ccccc23)cc1,-7.2% (inactive),0.1
O=C(Nc1ccc2c(c1)OCO2)C(c1ccccc1)N1CCC(Cc2ccccc2)CC1 (configuration not stated),63% (active),4.2
COc1ccc(C2C(C(=O)Nc3ccc4c(c3)OCO4)c3ccccc3C(=O)N2C2CCCCC2)cc1 (configuration not stated),8% (inactive),0.6
CCN1CCN(C(CNC(=O)c2ccc(F)cc2)c2cccnc2)CC1 (configuration not stated),-8.8% (inactive),-0.6
